This is a sample that favours compounds with a hit; in the whole collection about 4.7% have one here.
D1 antagonist: blocks dopamine activation of the human D1 receptor; P21728; HEK293 TREx D1 cells, calcium flux, dopamine EC80; stronger effect = lower value; activity change, negative = inhibition, % at 10 µM; actives 3.2% (n = 360,000); AID 504652; in the data active = activity change below about -30%
Target sequence (P21728 whole entry, looked up): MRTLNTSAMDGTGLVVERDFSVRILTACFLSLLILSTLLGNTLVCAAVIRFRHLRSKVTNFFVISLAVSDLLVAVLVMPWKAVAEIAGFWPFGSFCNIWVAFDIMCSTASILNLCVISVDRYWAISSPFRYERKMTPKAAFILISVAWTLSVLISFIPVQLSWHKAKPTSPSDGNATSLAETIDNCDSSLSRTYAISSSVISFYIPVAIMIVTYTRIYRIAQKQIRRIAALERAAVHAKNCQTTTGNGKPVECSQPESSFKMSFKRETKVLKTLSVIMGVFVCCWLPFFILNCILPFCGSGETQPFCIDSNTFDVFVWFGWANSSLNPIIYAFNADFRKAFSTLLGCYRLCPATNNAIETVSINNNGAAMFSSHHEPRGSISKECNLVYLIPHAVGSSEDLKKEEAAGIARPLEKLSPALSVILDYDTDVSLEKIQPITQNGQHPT
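Compound effects on dopamine-evoked calcium signalling were measured in tetracycline-induced HEK293 Trex D1 cells. Dopamine at EC80 followed a 180 s compound pre-read, and fluorescence was tracked kinetically for 180 s more.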
D1 ag: agonists of human D1 dopamine receptor; activation, % at 2 µM; P21728; actives 1% (n = 360,000); HEK293 T-REx D1 cells, calcium flux, agonist mode
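Inducible HEK293 T-REx D1 cells, force-coupled to calcium signalling, were plated at 4000 cells/well with tetracycline and held overnight at 30 C. After no-wash calcium dye loading, compound-evoked calcium rise over 180 s flagged agonists.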
TRHR ag: activates the human TRH receptor | P34981 | TRHR cells, calcium flux fluo-8, FDSS agonist mode | activation, % at 2 µM | actives 0.18% (n = 360,000) | AID 493084
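TRHR-expressing cells loaded with fluo-8 calcium dye; 23 nL library compound pin-transferred, kinetic FDSS fluorescence (Ex 480/Em 530) recorded about 180 s for agonist-induced calcium release, before a 10 nM TRH EC20 addition for potentiator mode.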
D1 potentiator: human D1 dopamine receptor positive modulation | HEK293 TREx D1 cells, calcium flux, dopamine EC20 potentiation | actives 0.036% (n = 360,000) | P21728 | potentiation, % at 10 µM | AID 504651; in the data active = potentiation above about 30%
TRHR PAM: allosterically enhances the human TRH receptor. TRHR cells, fluo-8 calcium fluorescence, EC20 TRH enhancement. P34981. enhancement, % at 2 µM. actives 0.66% (n = 360,000); in the data active = enhancement above about 30%
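TRHR-expressing cells loaded with fluo-8 calcium dye were read kinetically (ex 480/em 530) during compound addition, then stimulated with an EC20 of TRH (10 nM final). Enhancement of the Gq-mediated intracellular calcium response was scored.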
Each line names hits and unclear results; the compound was inactive in the other large screens; ! = repeats disagree. Rule as the data show it, unless noted: active = activation above about 30%; inactive = the rest.

CCN(CC)S(=O)(=O)c1cccc(NC(=O)COC(=O)c2cc(C)oc2C)c1	none
CC(=O)c1ccc(NC(=O)CSc2nnc3c(n2)[nH]c2ccccc23)cc1	D1 antagonist -37
Cc1ccccc1NC(=O)c1cccc2c(=O)c3c([nH]c12)CCCC3	none
CCOc1ccc(CNS(=O)(=O)c2cc3c(cc2C)NC(=O)CO3)cc1	none
CC(C)(C)NC(=O)CN(Cc1ccc2c(c1)OCO2)C(=O)CCC(=O)Nc1nccs1	TRHR PAM 36
COc1ccc(C(=O)/C(C#N)=N/Nc2cccc([N+](=O)[O-])c2)cc1	D1 antagonist -32
Cc1ccccc1CNS(=O)(=O)c1c(C(=O)N2CCCC2)c(C)n(C)c1C	TRHR PAM 34.8
Cc1ccc(S(=O)(=O)NCC(=O)OC(C(=O)c2ccccc2)c2ccccc2)cc1 (stereo unspecified)	none
CCOC(=O)c1c(NC(=O)CSc2nnc(Cc3ccccc3)o2)sc(C(C)=O)c1C	D1 antagonist -36
Cn1c(SCc2cccc(F)c2)nc2c([nH]c3ccccc32)c1=O	none
CCN(CC)c1ccc2cc(C(N)=O)c(=N)oc2c1	none
COc1ccc(-c2onc(C)c2C)cc1S(=O)(=O)NC1CCCCC1	none
Cc1ccccc1Nc1c(-c2c[nH]c3ccccc23)nc2cccc(C)n12	D1 ag 33
CCN1CCc2c(sc(NC(=O)c3ccc(S(=O)(=O)N4CCCC4)cc3)c2C(=O)NC)C1	none
Cc1ccnc(NS(=O)(=O)c2ccc(NC(=O)C3CCCCC3C(=O)O)cc2)n1 (stereo unspecified)	none
Cc1ccc(S(=O)(=O)N(Cc2ccccc2)c2ccccc2C(=O)NCc2cccnc2)cc1	D1 antagonist -38
Cc1cc2cc(C#N)c(SCC(=O)Nc3nonc3C)nc2cc1C	none
COC(=O)c1ccccc1CSc1nsc(/C=C/N(C)C)c1C#N	none
CCC(C)(C)NC(=O)c1cc(C(=O)OC)cc([N+](=O)[O-])c1	none
COc1ccc(NC(=O)c2c(NCc3ccc(OC)c(OC)c3OC)sc3c2CCC3)c(OC)c1	none
CCCCCC(C(=O)O)C(C)CC(=O)NC1CCCCC1 (stereo unspecified)	TRHR PAM 38.4
CCOc1ccc(C2=NNC(c3cccs3)=Nc3ccc(OC)cc32)cc1	D1 antagonist -38
CCOC(=O)Cn1c(=N)n(Cc2ccc(C(C)(C)C)cc2)c2ccccc21	D1 ag 47.5
Cc1cccc2sc(NNC(=O)c3cc(-c4cccs4)nc4ccccc34)nc12	none
COc1ccc(/C=C/C(=O)OCC(=O)NCCC2=CCCCC2)cc1	D1 antagonist -37
CNS(=O)(=O)c1cn(CC(=O)NCc2ccccc2OC)cc1S(=O)(=O)NC	none
CCOc1cc(C(=S)N2CCOCC2)ccc1OS(=O)(=O)c1ccc(NC(C)=O)cc1	D1 antagonist -33
OC(CNCCc1ccc(C(F)(F)F)cc1)COC(c1ccccc1)c1ccccc1 (stereo unspecified)	D1 ag 100.6, D1 potentiator 52.0
CCC(CC)C(=O)Nc1nc2c(s1)CC(C)CC2 (stereo unspecified)	D1 ag 32.7
COc1cc2c3nnc(-c4ccccc4)c-3cn(Cc3ccccc3F)c2cc1OC	none
N#C/C(=C/c1ccc(O)c(O)c1)C(=O)NCc1ccc(Cl)cc1	D1 antagonist -33, D1 ag 79 (no result: D1 potentiator)
CCP(=O)(c1cccc([N+](=O)[O-])c1)c1cccc([N+](=O)[O-])c1	none
O=C(CSC(=S)N1CCCC1)N1CCN(S(=O)(=O)c2cccc(F)c2)CC1	none
CN(Cc1nc(Cc2ccccc2F)no1)CC1(N2CCOCC2)CCCCC1	none
N#Cc1cccc(C(=O)Nc2ccccc2C(=O)NC2CC2)c1	none
CCS(=O)(=O)c1ncc(Cl)c(C(=O)Nc2ccccc2)n1	D1 antagonist -30.3
COc1ccc(-c2cc(C(F)(F)F)c(C#N)c(SCC(=O)Nc3ccccc3C#N)n2)cc1	D1 ag 59.9
CC(C)C(=O)Nc1cccc(NC(=O)c2cc3ccccc3o2)c1	D1 antagonist -30
COc1ccccc1-c1noc(-c2ccc(NC3CCCC3)c([N+](=O)[O-])c2)n1	D1 antagonist -40.5
Nc1ccccc1S(N)(=O)=O	none
CC(C)(C)NCC(O)COc1ccccc1C1CCCC1 (stereo unspecified)	D1 ag 31
Cc1ccc(SCC(=O)Nc2ccc(N3CCN(C)CC3)c(F)c2)c(C)c1	none (no result: D1 potentiator)
CCOC(=O)c1cc2c(ccn2C)n1CC(=O)N(Cc1ccccc1)c1ccc(F)cc1	D1 antagonist -37
COc1ccc(CNC(=S)NC2CCCCC2)cc1	none
CC1OC(O[C@H]2CC[C@]3(C)C4C=C[C@]56OC[C@@]7(CC[C@@H](C)[C@H](C)C75)[C@H](O)C[C@@]6(C)[C@]4(C)CC[C@H]3C2(C)C)C(OC2OC(CO)C(O)C(O)C2OC2OCC(O)C(O)C2O)C(O)C1O (stereo partly specified)	D1 ag 244, TRHR ag 48
COc1ccc(N2CCN(C(=O)CNC(=O)c3ccco3)CC2)cc1	D1 antagonist -79.6
Cc1ccc2c(CC(=O)Nc3ccc(S(=O)(=O)N4CCCC(C)C4)cc3)coc2c1 (stereo unspecified)	none
O=C(c1c(F)cccc1F)N1CCCc2ccccc21	TRHR PAM 32.2
OCC1(Cc2cccc(C(F)(F)F)c2)CCN(Cc2cc(F)cc(F)c2)CC1	none
O=C(CN1N=C(c2ccccc2)CCC1=O)NCc1ccc(F)cc1Cl	none
Cc1onc(-c2ccccc2)c1C(=O)N1CCCC1	D1 antagonist -37.1
O=C(CSc1nnnn1-c1cccc2c1CCCC2)N1CCOCC1	D1 ag 69.8
COc1ccc(NC(=O)N2CCc3c(sc4c3CCCC4)C2c2ccccc2OC)cc1 (stereo unspecified)	none
CCCc1c(NC(=O)Nc2ccc(F)cc2)cnn1-c1ccccc1	D1 antagonist -46
CC1CN(Cc2cc(=O)n3ccsc3n2)CC(C)O1 (stereo unspecified)	D1 antagonist -49
O=C(OCC(=O)c1ccc[nH]1)c1ccc(S(=O)(=O)N2CCCCCC2)cc1	none
COC(=O)C1=C(C)OC(N)=C(C#N)C1c1ccccc1F (stereo unspecified)	none
CCN(C(=O)COC(=O)Cc1cccc2ccccc12)C1CCS(=O)(=O)C1 (stereo unspecified)	none
Cc1ccn2c(CNCc3cnn(C)c3)c(C(=O)N3CCCCCC3)nc2c1	none
COc1ccc(-c2nn(CCC#N)cc2C(=O)Nc2cccc(C(=O)O)c2)cc1OC	D1 antagonist -36
Nc1c(Cl)cc(C2=NCCn3c2c2ccc([N+](=O)[O-])cc2[n+]3[O-])cc1Cl	D1 antagonist -32.9
COc1ccc(Cl)cc1NC(=O)CN1CCC(n2nnc3cc(C)ccc32)CC1	D1 antagonist -37.4
CCOC(=O)c1cc(C)n(CC2CCC(C(=O)Nc3ccc(Cl)cc3)CC2)c1C (stereo unspecified)	D1 antagonist -33.8
CCOC(=O)C1CCCN(C(=O)COc2ccccc2F)C1 (stereo unspecified)	D1 antagonist -64
COc1ccccc1NC(=O)C1CCCN(C(=O)Nc2ccc(F)cc2)C1 (stereo unspecified)	D1 antagonist -81
COc1cc(-c2ccno2)ccc1S(=O)(=O)N1CCN(c2cccc(Cl)c2)CC1	none
CCOC(=O)Cc1cc(-c2ccc(F)cc2)nc2ccc3ccccc3c12	D1 antagonist -57
CCCSc1nnc(NC(=O)c2nc(SC)ncc2Cl)s1	D1 antagonist -35.7
